# PubChem BioAssay (NCI)
# This is part of a sample that, as a whole, favours compounds with a hit. Of some 83,000 tested, about 20% had one in any assay.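 Single-dose data. Exposure time 48 hours. Values below 10 considered active.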 Calls of active or inactive are those of the source.
# Test system: HCT-15 colon
# Assay: NCI-60 one-dose screen, 48 h (100 = growth as untreated, 0 = no growth, -100 = all killed)
# Conditions: 10 µM unless noted
row,Structure (SMILES),growth
1,ClCCN(CCCl)Cc1ccc(Nc2ccnc3cc(Cl)ccc23)cc1,48.2% (inactive)
2,N#CCCNc1ccccc1,111% (inactive)
3,C[C@]12CCc3sc(NCCc4ccccc4)nc3C1=CC[C@@H]1[C@@H]2CC[C@]2(C)C(=O)CC[C@@H]12,22.5% (inactive)
4,Cc1cnc(/C=C/C(=O)O)cc1-c1cc2c(cc1C)C(C)(C)CCC2(C)C,53.9% (inactive)
5,C[C@@H]1CCC2[C@@H](C)[C@H](OC(=O)CCC(=O)NCCNC(=O)Cc3cc(=O)oc4cc(N(C)C)ccc34)O[C@@H]3O[C@]4(C)CC[C@@H]1C23OO4 (some centres not stated),7.81% (active)
6,CCN(CCO)C(Cc1ccccc1)c1ccccc1 (configuration not stated),94.3% (inactive)
7,CC1=C2[C@@H](CC1)[C@]1(C)O[C@@](C(C)C)(C[C@H]1O)[C@H]2OC(=O)C1CC1c1ccccc1 (some centres not stated),89.8% (inactive)
8,COC(=O)[C@@H](C)C[C@H](Cc1ccccc1)NC(=O)c1nc([C@@H](C[C@H](C(C)C)N(C)C(=O)[C@@H](NC(=O)[C@H]2C[C@H](O)CCN2C)C(C)C)OC(C)=O)sc1C(C)C,2.8% (active)
9,COc1cc(C=Nc2cc(Cl)cc(Cl)c2)ccc1N(CCCl)CCCl,96.2% (inactive)
10,COC(=O)[C@@H](C)C[C@H](Cc1ccccc1)NC(=O)c1csc([C@@H](C[C@H](C(C)C)N(C)C(=O)[C@@H](NC(=O)[C@H]2CCCN2C)C2CC2)OC(C)=O)n1,18.3% (inactive)
11,NC(=S)c1cn(C2OC(CO)C(O)C2O)c2ncnc(N)c12 (configuration not stated),-11.2% (active)
12,O=C(N/N=C/c1ccc(N(CCCl)CCCl)cc1)c1cccc2ccccc12,56.1% (inactive)
